Laboratory results: PubChem BioAssay (Tox21)
Records with an inconclusive call do not appear. The source made the active and inactive calls. Calls come from the whole dose curve; as a rule, active = well fitted curve in the direction sought with a large enough effect in the repeat runs; inconclusive = weak or mixed curves; inactive = no such curve, though single readings can be large; an effect the other way counts as inactive or inconclusive.

How the values were obtained:
[1] = A CellTox Green Cytotoxicity Assay to monitor cytotoxicity in HEK293 cells - 40 hour (AID 1224871); note: nearly all actives have a fitted effect of over 45% in size
How it was run: (§1)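 Homogeneous no-lysis format: HEK293 cell suspension mixed with CellTox Green reagent, seeded, incubated 5 h at 37 C/5% CO2, then dosed by pintool with compound in DMSO.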

[2] = qHTS RealTime-Glo MT Cell Viability Assay in HEK293 cells - 16 hour (AID 1224872); note: top concentration of the series differs between compounds; nearly all actives have a fitted effect of over 50% in size
How it was run: (§2)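 Cells + reagent dispensed (600 cells/well, HEK293) → 5 h at 37 C/5% CO2 → 23 nL compound in DMSO pinned → 40 h at 37 C → luminescence read at 0, 8, 16, 24, 32, 40 h.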

[3] = qHTS RealTime-Glo MT Cell Viability Assay in HepG2 cells - 8 hour (AID 1224873); note: nearly all actives have a fitted effect of over 55% in size
How it was run: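 Real-time viability: cells seeded at 600 per well together with NanoLuc and cell-permeant prosubstrate, compounds added after 5 h incubation. Luminescence tracked at 0, 8, 16, 24, 32 and 40 h of exposure.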

[4] = qHTS RealTime-Glo MT Cell Viability Assay in HEK293 cells - 40 hour (AID 1224874); conditions: RealTime-Glo luminescence; max response: active compounds read low; note: nearly all actives have a fitted effect of over 50% in size
How it was run: (§3)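 Measured as luminescence from the same continuously cultured HEK293 wells at successive time points (0, 8, 16, 24, 32, 40 h) after compound addition. Reagent present from seeding; dosing at 5 h; incubation 37 C.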

[5] = A CellTox Green Cytotoxicity Assay to monitor cytotoxicity in HEK293 cells - 24 hour (AID 1224875); note: series mostly up to about 77 µM; nearly all actives have a fitted effect of over 45% in size
How it was run: as §1

[6] = A CellTox Green Cytotoxicity Assay to monitor cytotoxicity in HepG2 cells - 16 hour (AID 1224876); note: nearly all actives have a fitted effect of over 45% in size
How it was run: (§4)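 Fluorescent DNA-binding dye, 600 HepG2 cells/well, 5 h preincubation then compound in DMSO; same plates read at 0–40 h, 37 C.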

[7] = qHTS RealTime-Glo MT Cell Viability Assay in HepG2 cells - 32 hour (AID 1224877); note: nearly all actives have a fitted effect of over 55% in size
How it was run: (§5)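 Real-time, nonlytic viability: 600 HepG2 cells/well mixed with NanoLuc enzyme plus prosubstrate; 5 h settle, compound (DMSO) added by pintool; luminescence monitored over 40 h at 37 C.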

[8] = A CellTox Green Cytotoxicity Assay to monitor cytotoxicity in HepG2 cells - 24 hour (AID 1224878); note: nearly all actives have a fitted effect of over 45% in size
How it was run: as §4

[9] = A CellTox Green Cytotoxicity Assay to monitor cytotoxicity in HepG2 cells - 40 hour (AID 1224879); note: nearly all actives have a fitted effect of over 40% in size
How it was run: as §4

[10] = qHTS RealTime-Glo MT Cell Viability Assay in HEK293 cells - 0 hour (AID 1224880)
How it was run: as §3

[11] = A CellTox Green Cytotoxicity Assay to monitor cytotoxicity in HEK293 cells - 32 hour (AID 1224881); note: nearly all actives have a fitted effect of over 40% in size
How it was run: as §1

[12] = A CellTox Green Cytotoxicity Assay to monitor cytotoxicity in HepG2 cells - 32 hour (AID 1224883); note: nearly all actives have a fitted effect of over 50% in size
How it was run: as §4

[13] = A CellTox Green Cytotoxicity Assay to monitor cytotoxicity in HEK293 cells - 8 hour (AID 1224884); note: nearly all actives have a fitted effect of over 35% in size
How it was run: as §1

[14] = qHTS RealTime-Glo MT Cell Viability Assay in HEK293 cells - 24 hour (AID 1224886); note: top concentration of the series differs between compounds; nearly all actives have a fitted effect of over 50% in size
How it was run: as §2

[15] = qHTS RealTime-Glo MT Cell Viability Assay in HEK293 cells - 8 hour (AID 1224887)
How it was run: as §3

[16] = A CellTox Green Cytotoxicity Assay to monitor cytotoxicity in HEK293 cells - 16 hour (AID 1224888); note: nearly all actives have a fitted effect of over 35% in size
How it was run: as §1

[17] = qHTS RealTime-Glo MT Cell Viability Assay in HepG2 cells - 0 hour (AID 1224889); note: nearly all actives have a fitted effect of over 50% in size
How it was run: as §5

[18] = A CellTox Green Cytotoxicity Assay to monitor cytotoxicity in HepG2 cells - 0 hour (AID 1224882); note: nearly all actives have a fitted effect of over 35% in size
How it was run: as §4

[19] = qHTS RealTime-Glo MT Cell Viability Assay in HepG2 cells - 16 hour (AID 1224885); note: nearly all actives have a fitted effect of over 50% in size
How it was run: as §5
% is set by controls: 0 for no effect and ±100 for the full control effect.

CC[C@H](N)c1ccccc1
inactive: Potency [1] | Potency [2] | outcome [3] | max response [4] 5.02% | Potency [5] | Potency [6] | Potency [7] | Potency [8] | Potency [9] | outcome [10] | Potency [11] | Potency [12] | Potency [13] | Potency [14] | Potency [15] | Potency [16] | outcome [17]

CC#Cc1cc(C)nc(Nc2ccccc2)n1
inactive: Potency [1] | Potency [5] | Potency [6] | Potency [7] | Potency [8] | Potency [9] | outcome [10] | Potency [11] | outcome [18] | Potency [12] | Potency [13] | Potency [19] | Potency [16] | outcome [17]

C=C(Cl)CCl
inactive: Potency [1] | Potency [2] | outcome [3] | max response [4] -1.15% | Potency [5] | Potency [6] | Potency [8] | Potency [9] | outcome [10] | Potency [11] | outcome [18] | Potency [12] | Potency [13] | Potency [14] | Potency [15] | Potency [16] | outcome [17]

CCOC(=O)N(C)N=O
inactive: Potency [1] | Potency [2] | outcome [3] | max response [4] 1.11% | Potency [5] | Potency [6] | Potency [7] | Potency [9] | outcome [10] | Potency [11] | outcome [18] | Potency [12] | Potency [13] | Potency [19] | Potency [14] | Potency [15] | Potency [16] | outcome [17]

COc1ccccc1OC
inactive: Potency [1] | Potency [2] | outcome [3] | max response [4] 0.0799% | Potency [5] | Potency [6] | Potency [7] | Potency [8] | Potency [9] | outcome [10] | outcome [18] | Potency [12] | Potency [13] | Potency [19] | Potency [16] | outcome [17]

CC(Cc1ccccc1)NCCCCl (centres undefined)
inactive: Potency [1] | Potency [2] | outcome [3] | max response [4] 5.94% | Potency [5] | Potency [6] | Potency [8] | Potency [9] | outcome [10] | outcome [18] | Potency [13] | Potency [19] | Potency [14] | Potency [15] | Potency [16] | outcome [17]

CCNc1nc(Cl)nc(NC(C)(C)C)n1
inactive: Potency [1] | Potency [2] | max response [4] -11% | Potency [5] | Potency [6] | Potency [7] | Potency [8] | Potency [9] | outcome [10] | outcome [18] | Potency [12] | Potency [13] | Potency [19] | Potency [14] | Potency [15] | Potency [16] | outcome [17]

C=CC=O
inactive: Potency [1] | Potency [2] | outcome [3] | Potency [5] | Potency [6] | Potency [7] | Potency [8] | Potency [9] | outcome [10] | Potency [11] | Potency [13] | Potency [19] | Potency [14] | Potency [15] | Potency [16] | outcome [17]

CCc1cc(OC)c(C[C@H](C)N)cc1OC
inactive: Potency [1] | Potency [2] | Potency [5] | Potency [6] | Potency [7] | Potency [8] | Potency [9] | outcome [10] | Potency [11] | outcome [18] | Potency [12] | Potency [13] | Potency [15] | Potency [16] | outcome [17]

O=C(CCl)NCO
inactive: Potency [1] | Potency [2] | outcome [3] | max response [4] 1.67% | Potency [5] | Potency [6] | Potency [7] | Potency [8] | Potency [9] | outcome [10] | Potency [11] | outcome [18] | Potency [12] | Potency [13] | Potency [19] | Potency [14] | Potency [15] | Potency [16] | outcome [17]

Cc1ccc2cc(C)ccc2c1
inactive: Potency [1] | Potency [2] | outcome [3] | max response [4] 8.7% | Potency [5] | Potency [6] | Potency [7] | Potency [8] | Potency [9] | outcome [10] | Potency [11] | outcome [18] | Potency [12] | Potency [13] | Potency [19] | Potency [14] | Potency [15] | Potency [16] | outcome [17]

CCC1(CC)C(=O)C=CNC1=O
inactive: Potency [1] | Potency [2] | outcome [3] | max response [4] 1.59% | Potency [5] | Potency [6] | Potency [8] | Potency [9] | outcome [10] | Potency [11] | outcome [18] | Potency [12] | Potency [13] | Potency [19] | Potency [14] | Potency [15] | Potency [16] | outcome [17]

COP(=O)(O)OC
inactive: Potency [1] | Potency [2] | outcome [3] | max response [4] -2.51% | Potency [5] | Potency [6] | Potency [7] | Potency [9] | outcome [10] | Potency [11] | outcome [18] | Potency [13] | Potency [15] | Potency [16] | outcome [17]

COc1ccc(CN2CCNCC2)c(OC)c1OC
inactive: Potency [1] | Potency [2] | outcome [3] | max response [4] 5.58% | Potency [5] | Potency [6] | Potency [8] | Potency [9] | outcome [10] | Potency [11] | Potency [12] | Potency [13] | Potency [14] | Potency [15] | Potency [16] | outcome [17]

Nc1c(Cl)c(F)nc(OCC(=O)O)c1Cl
inactive: Potency [1] | Potency [2] | outcome [3] | max response [4] 2.97% | Potency [5] | Potency [6] | Potency [7] | Potency [8] | Potency [9] | outcome [10] | Potency [11] | outcome [18] | Potency [12] | Potency [13] | Potency [19] | Potency [15] | Potency [16] | outcome [17]

CCCN1CCC[C@@H]2Cc3[nH]ncc3C[C@H]21
inactive: Potency [1] | Potency [2] | outcome [3] | max response [4] 2.6% | Potency [5] | Potency [6] | Potency [7] | Potency [8] | Potency [9] | outcome [10] | Potency [11] | Potency [12] | Potency [13] | Potency [19] | Potency [14] | Potency [15] | Potency [16] | outcome [17]
